This is an account of results in PubChem BioAssay (NCI).

Molecules are shown by their SMILES. This is part of a sample that, as a whole, favours compounds with a hit. Of some 83,000 tested, about 20% had one in any assay.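 Single-dose data. Exposure time 48 hours. Values below 10 considered active.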 Unmarked numbers belong to inactive results. The source made the active and inactive calls.

Among the test systems are SK-MEL-2 melanoma; SN12C renal; UO-31 renal; TK-10 renal; ACHN renal; CAKI-1 renal; CCRF-CEM leukemia; MOLT-4 leukemia; SR leukemia; RPMI-8226 leukemia; OVCAR-8 ovarian; OVCAR-5 ovarian; OVCAR-4 ovarian; SK-OV-3 ovarian; IGROV1 ovarian; OVCAR-3 ovarian; HS 578T breast; NCI/ADR-RES ovarian; A498 renal.
What all share (test): NCI-60 one-dose screen, 48 h (100 = growth as untreated, 0 = no growth, -100 = all killed)
Common to all, as to conditions: 10 µM unless noted

Turning to `CCOC(=O)C1=C(CSC(=S)N(C2CCCCC2)C2CCCCC2)N(C)C(=O)NC1c1ccccc1` (stereo not given), the growth with SK-MEL-2 melanoma was 55.6%; in the assay with SN12C renal, 71.2%; in the assay on UO-31 renal, 44.5%; in the assay with TK-10 renal, 74%; in the assay with ACHN renal, 37.8%; with CAKI-1 renal, 25.4%. Besides, the growth in the assay on CCRF-CEM leukemia was 35.3%; with MOLT-4 leukemia it was 28.2%; with SR leukemia, 29.9%; with RPMI-8226 leukemia, 35.8%; with OVCAR-8 ovarian, 49.2%; with OVCAR-5 ovarian, 92%. The growth in the assay on OVCAR-4 ovarian is 45%; in the assay with SK-OV-3 ovarian it was 71.4%; with IGROV1 ovarian, 56.3%; in the assay on OVCAR-3 ovarian, 56.1%; in the assay on HS 578T breast, 80.7%; in the assay with NCI/ADR-RES ovarian it was 64%.
Turning to `CN1CCN(c2ccc3cc(-c4nc5ccccc5[nH]4)c(=O)oc3c2)CC1`, the growth in the assay with SK-MEL-2 melanoma was 105%; in the assay on SN12C renal, 93.7%; with UO-31 renal it was 65.5%; with TK-10 renal, 119%; in the assay on ACHN renal, 89.3%; in the assay on CAKI-1 renal, 84.8%. Moreover, the growth in the assay with A498 renal was 86.3%; in the assay with CCRF-CEM leukemia it was 73.6%; with MOLT-4 leukemia, 88.4%; in the assay on RPMI-8226 leukemia, 64.5%; in the assay on OVCAR-8 ovarian, 94.7%; in the assay on OVCAR-5 ovarian, 102%. Further, the growth is 70.3% in the assay with OVCAR-4 ovarian; 101% in the assay on SK-OV-3 ovarian; 79.9% with IGROV1 ovarian; 97.2% in the assay with OVCAR-3 ovarian; 96.1% in the assay on HS 578T breast; 86.9% with NCI/ADR-RES ovarian.
For the compound `Cc1ccc(Cn2c(-c3nonc3N)nc3ccccc32)cc1`, the growth is 78.2% with SK-MEL-2 melanoma; 96.3% in the assay with SN12C renal; 66.2% in the assay on UO-31 renal; 90.4% in the assay on TK-10 renal; 92.3% in the assay on ACHN renal; 69.7% in the assay with CAKI-1 renal. The growth is 40.4% with A498 renal; 67.2% in the assay on CCRF-CEM leukemia; 56.2% with MOLT-4 leukemia; 91% in the assay with RPMI-8226 leukemia; 81.2% in the assay on OVCAR-5 ovarian; 87.1% with OVCAR-4 ovarian. The growth in the assay with SK-OV-3 ovarian is 80.4%; with IGROV1 ovarian it was 67.2%; with OVCAR-3 ovarian, 71.8%; in the assay with HS 578T breast it was 72.9%; with NCI/ADR-RES ovarian it was 49.2%.
Turning to `CCCCCCCC/C=C\CCCCCCCCOc1ccccc1CCOP(=O)(O)OCC[N+](C)(C)C`, the growth in the assay on SK-MEL-2 melanoma is 84.6%; in the assay on SN12C renal, 70.1%; with UO-31 renal, 65%; in the assay with TK-10 renal, 1.11% (active); in the assay with ACHN renal it was 80.6%; with CAKI-1 renal, 26.9%. For the same compound, the growth in the assay on A498 renal is 82.7%; with MOLT-4 leukemia it was 11.5%; in the assay with SR leukemia it was 42.4%; in the assay with RPMI-8226 leukemia, -0.933% (active); in the assay with OVCAR-8 ovarian it was 60.3%; with OVCAR-5 ovarian it was 85.1%. The growth is 80.3% in the assay with OVCAR-4 ovarian; 9.7% (active) in the assay on IGROV1 ovarian; 56.4% in the assay on OVCAR-3 ovarian; 88% in the assay on HS 578T breast; 98.4% in the assay with NCI/ADR-RES ovarian.
Consider `CN(C)c1ccc(C2CC(c3ccccc3)=NN2/C=C2\SC(=O)NC2=O)cc1` (stereo not given), for which the growth in the assay on SK-MEL-2 melanoma was 113%; with SN12C renal, 87.3%; with UO-31 renal it was 78.9%; in the assay with TK-10 renal, 94.4%; with ACHN renal it was 81.5%; in the assay on CAKI-1 renal it was 95%. The growth in the assay with CCRF-CEM leukemia was 113%; in the assay with MOLT-4 leukemia, 59.7%; in the assay on SR leukemia it was 50.8%; in the assay with RPMI-8226 leukemia it was 87.7%; with OVCAR-8 ovarian it was 100%; in the assay on OVCAR-5 ovarian it was 94.2%. Besides, the growth in the assay on OVCAR-4 ovarian is 82.6%; with SK-OV-3 ovarian it was 115%; with IGROV1 ovarian it was 94%; in the assay on OVCAR-3 ovarian it was 101%; with HS 578T breast, 98.1%; with NCI/ADR-RES ovarian, 95.2%.
Turning to `O=S(=O)(O)CCl`, the growth in the assay with SK-MEL-2 melanoma is 104%; in the assay with SN12C renal, 98.8%; in the assay on UO-31 renal it was 91.6%; in the assay on TK-10 renal it was 92%; in the assay with ACHN renal, 103%; in the assay on CAKI-1 renal, 103%. The growth is 111% in the assay with A498 renal; 99.4% in the assay with MOLT-4 leukemia; 84.9% with SR leukemia; 98.7% in the assay with RPMI-8226 leukemia; 100% in the assay on OVCAR-8 ovarian; 98.3% in the assay with OVCAR-5 ovarian. For the same compound, the growth with OVCAR-4 ovarian is 105%; with SK-OV-3 ovarian it was 107%; with IGROV1 ovarian it was 106%; in the assay on OVCAR-3 ovarian it was 106%; with NCI/ADR-RES ovarian it was 103%.
Take `O=C(CN1CCN(c2cc3c(cc2F)c(=O)c(C(=O)O)cn3C2CC2)CC1)Nc1ccc(C(=O)/C=C/c2ccc(Cl)cc2)cc1`: the growth with SK-MEL-2 melanoma is 113%; in the assay on SN12C renal it was 94.2%; with UO-31 renal, 94.6%; in the assay on TK-10 renal, 111%; in the assay on ACHN renal, 107%; in the assay on CAKI-1 renal, 102%. For the same compound, the growth is 102% in the assay on A498 renal; 99.5% with CCRF-CEM leukemia; 110% with MOLT-4 leukemia; 90.2% in the assay with RPMI-8226 leukemia; 98% with OVCAR-8 ovarian; 115% with OVCAR-5 ovarian. Further, the growth is 110% with SK-OV-3 ovarian; 121% with IGROV1 ovarian; 128% with OVCAR-3 ovarian; 108% in the assay with HS 578T breast; 111% in the assay with NCI/ADR-RES ovarian.
Consider `Cn1cc(C=O)c2ccccc21`, for which the growth in the assay on SK-MEL-2 melanoma is 109%; in the assay on SN12C renal, 91.7%; in the assay with UO-31 renal, 60.6%; in the assay with TK-10 renal, 102%; in the assay with ACHN renal it was 93.5%; with CAKI-1 renal it was 94.6%. The growth in the assay on A498 renal was 95.4%; in the assay on CCRF-CEM leukemia it was 90.6%; in the assay with MOLT-4 leukemia, 92%; in the assay on RPMI-8226 leukemia, 98.4%; in the assay with OVCAR-8 ovarian, 95.2%; with OVCAR-5 ovarian, 101%. For the same compound, the growth in the assay with OVCAR-4 ovarian is 101%; in the assay on IGROV1 ovarian it was 88.6%; with OVCAR-3 ovarian, 106%; in the assay with HS 578T breast, 107%; in the assay on NCI/ADR-RES ovarian, 100%.
`CCCCCCCCCCCCNC(=S)N/N=C/c1ccc(Cl)c(Cl)c1`: the growth with SK-MEL-2 melanoma was 99.8%; with SN12C renal, 101%; in the assay with UO-31 renal, 89.2%; in the assay with TK-10 renal, 143%; with ACHN renal, 94.9%; in the assay on CAKI-1 renal, 101%. Moreover, the growth in the assay with A498 renal was 112%; in the assay with MOLT-4 leukemia, 93.8%; in the assay with SR leukemia it was 93.8%; with OVCAR-8 ovarian, 100%; with OVCAR-5 ovarian, 93.9%; in the assay with OVCAR-4 ovarian, 99.3%. In addition, the growth is 114% in the assay with SK-OV-3 ovarian, 119% in the assay on IGROV1 ovarian, 111% in the assay with OVCAR-3 ovarian and 113% with NCI/ADR-RES ovarian.
